Measurements reported in PubChem BioAssay (EPA / NIEHS).
Calls of active or inactive are those of the source. How the source made its calls: active means hit-call score of the fitted dose curve at least 0.9, where 1 is the maximum; inactive means score below 0.9.

Assay: APR_HepG2_NuclearSize_72hr: Apredica 72-hour HepG2 Assay for Nuclear Size (AID 2282925)
Settings: high-content imaging, actives raise or lower the signal
Outline: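 HepG2 cells dosed 72 h at 0.39–200 uM (10 concentrations, duplicate) in 0.5% v/v DMSO final. Fixed, Hoechst 33342-stained nuclei imaged; nuclear diameter measured by automated image analysis. Bidirectional fit versus DMSO.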

outcome, inactive:
CNS(=O)(=O)c1cc(C(=O)N2CCC(CCN3C4CCC3CC(n3c(C)nc5ccccc53)C4)(c3cccc(F)c3)CC2)c(Cl)cc1F (configuration not stated)
C1=CCCC=CCCC=CCC1
COC(=O)c1c(Cl)c(Cl)c(C(=O)OC)c(Cl)c1Cl
COc1ccc(-n2nc(C(F)F)cc2-c2ccc(S(C)=O)cc2)cc1 (configuration not stated)
O=C(O)c1cccc(Oc2ccccc2)c1
Cc1ccc(O)cc1
CCC(C)(C)C(=O)O[C@H]1C[C@@H](C)C=C2C=C[C@H](C)[C@H](CC[C@@H]3C[C@@H](O)CC(=O)O3)[C@H]21
Fc1ccccc1[C@@H](F)COC1CCC(Nc2ncnc3[nH]ncc23)CC1 (some centres not stated)
C[C@](N)(Cc1ccc(O)c(O)c1)C(=O)O
C=CC(=C)CCC=C(C)C
Cn1c(=O)c2c(ncn2C)n(C)c1=O
Cc1ccc(N)cc1O
CCOC(=O)COc1ccc2c(c1)CC(NCC(O)c1cccc(Cl)c1)CC2 (configuration not stated)
Cn1c(=O)cc(Oc2ccc(F)cc2F)c2cnc(NCC(C)(C)O)nc21
CC(C)=CCCC(C)CCO (configuration not stated)
CC(=O)OCCC(C)C
CCOCCO
CCCCC(CC)COC(=O)c1ccc(C(=O)OCC(CC)CCCC)cc1 (configuration not stated)
O=c1n(CC2CO2)c(=O)n(CC2CO2)c(=O)n1CC1CO1 (configuration not stated)
COc1ccc(/C=C/S(=O)(=O)NC(=O)c2ccc(C)cc2Cl)cc1
CC/C(=C\C(=N/O)C(N)=O)C(C)[N+](=O)[O-] (configuration not stated)

AC50, active:
Clc1nc(Cl)c(Cl)c(Cl)c1Cl 96.9 µM
